Reference: PubChem BioAssay (NCI)
This is part of a sample that, as a whole, favours compounds with a hit. Of some 83,000 tested, about 20% had one in any assay.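 Interpretation: 100, growth as untreated; towards 0, rising growth inhibition; 0, no net growth; 0 to -100, cell death. Compounds scoring below 10 were considered active.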 A number with no mark means an inactive call. The source made the active and inactive calls.

System: MDA-MB-468 breast
Assay: NCI-60 one-dose screen, 48 h (100 = growth as untreated, 0 = no growth, -100 = all killed)
Conditions: 10 µM unless noted

| SMILES | growth |
| --- | --- |
| CCN(CC)CC(=O)Nc1c(C)ccc(N)c1C | 95.8% |
| O=C(NCc1cn(Cc2cccc(Oc3ccccc3)c2)nn1)c1cccnc1Nc1ccc(F)cc1 | 33.5% |
| CN(C)c1ccc(-c2cc(-c3ccc(Nc4nc(Nc5ccccc5)nc(Nc5ccc(Cl)cc5)n4)cc3)nc(N)n2)cc1 | 74.3% |
| NS(=O)(=O)c1ccc(Nc2nc(Nc3ccccc3)nc3nnc(SCC(=O)NC4CCCCC4)n23)cc1 | 104% |
| COc1cc(/C=N/Nc2ccc(Br)cc2)cc(OC)c1OC | 49.5% |
| CN(C)CCCn1c2c(c3ccncc3c1=O)C(=O)c1ccccc1-2 | -16% (active) |
| O=C(/C=C/c1ccc(Cl)cc1)c1ccc(-n2cc(CN3CCN(c4cc5c(cc4F)c(=O)c(C(=O)O)cn5C4CC4)CC3)nn2)cc1 | 74.4% |
| Cc1onc(-c2ccccc2)c1C(=O)N/N=C/c1cc(Cl)cc(Cl)c1O | 24.7% |
| C/C(=C/CCC(C)[C@@H]1CC[C@]2(C)C3=C(CC[C@@]12C)[C@@]1(C)CCC(=O)C(C)(C)[C@@H]1CC3)C(=O)O (stereo not given in full) | -60.4% (active) |
| NNc1c2ccccc2nc2ccccc12 | 16.4% |
| CCC(C)(C)C1CCC(O)CC1 (stereo not given) | 104% |
| CC1(C)CC[C@]2(CO)CC[C@]3(C)C(=CC[C@@H]4[C@@]5(C)CC[C@H](NCO)C(C)(C)[C@@H]5CC[C@]43C)[C@@H]2C1 | -70.1% (active) |
| COc1ccc2c(c1)C(=O)c1c-2c(OCCN(C)C)nc2cc(OC)ccc12 | 15.9% |
| CC(C)Sc1nc(-c2ccc(Br)cc2)c(C#N)c(N2CCCCC2)n1 | 93.9% |
| O=C(Nc1cccc(Cl)c1)c1cc(Cl)ccc1O | -1.28% (active) |
| COC(=O)c1ccc(CSc2nnc(-c3ccncc3)o2)cc1 | 115% |
| Cc1cc(NC(=O)Nc2cc(Cl)ccc2C)no1 | 105% |
| C#Cc1cccc(NC(=O)Nc2ccccc2NC(=O)CCl)c1 | -45.2% [8.25 µM] (active) |
| Nc1ccc(-c2nn3c(CCC(=O)c4nc5ncccc5[nH]4)nnc3s2)c(O)c1 | 74.6% |
| CCOP(=O)(NC(c1ccccc1)c1ccccc1)OCC | 104% |

| SMILES | growth |
| --- | --- |
| COc1ccc(CCN2C(=O)CCSC2=S)cc1OC | 19.8% |
| COC(=O)C(CC=O)C(=O)C(=O)Nc1cccc(C(F)(F)F)c1 (stereo not given) | 104% |
| C[C@@H]1COC(Nc2ccc3ncnc(Nc4ccc(OCc5nccs5)c(Cl)c4)c3c2)=N1 | -16.4% (active) |
| C/C(=C\c1cnc(C)s1)[C@@H]1C[C@@H]2O[C@@H]2CCC[C@H](C)[C@H](O)[C@@H](C)C(=O)C(C)(C)[C@@H](O)CC(=O)O1 | 43.4% |
| Oc1ccc(-c2cnc(-c3ccccc3)[nH]2)c(O)c1 | 109% |
| O=C(CCCCC[P+](c1ccccc1)(c1ccccc1)c1ccccc1)NC(COC(=O)C(Cl)Cl)(COC(=O)C(Cl)Cl)COC(=O)C(Cl)Cl | 84.4% |
| Cc1cc(C(=O)Nc2cc(Nc3ncccc3-c3ncnc4nc[nH]c34)ccc2F)cc(C(C)(C)C#N)c1 | 87.7% |
| Clc1ccc2c(NCCN3CCN(c4ccnc(N5CCCC5)n4)CC3)ccnc2c1 | -4.71% (active) |
| C=C(C)[C@@H]1CC[C@]2(C(=O)N3CCN(C)CC3)CC[C@]3(C)[C@H](CC[C@@H]4[C@@]5(C)C/C(=C/c6ccco6)C(=O)C(C)(C)[C@@H]5CC[C@]43C)[C@@H]12 | 64.6% |
| O=[N+]([O-])c1ccc2ncccc2c1Cl | -2.71% (active) |
| CCCN(CCC)C(=O)c1ccc(C)cc1 | 96.3% |
| c1cc(CNCCNCc2ccncc2)ccn1 | 104% |
| Nc1nc(-c2cccc([N+](=O)[O-])c2)c(N=Nc2ccc([N+](=O)[O-])cc2Cl)s1 | -10.7% (active) |
| Cc1cc(C(C)(C)C)ccc1S | 104% |
| CC1Cc2c(Cl)ncnc2N(C)c2ccccc21 (stereo not given) | -31.5% (active) |
| COc1ccc2c(c1)c(CC(=O)[Se]CCC#N)c(C)n2C(=O)c1ccc(Cl)cc1 | -36% (active) |
| O=C(CSc1nnc(-c2cc(-c3ccc(Cl)cc3)nc3ccccc23)n1-c1ccccc1)Nc1ccc(Cl)cc1 | 110% |
| O=c1oc2ccc(F)cc2c(=O)n1-c1ccc(F)cc1F | -4.2% (active) |
| Nc1nc(=S)c2[nH]cnc2[nH]1 | -13.1% (active) |
| Cc1nc2ccccc2c(=O)n1-c1cccc(OCc2cn(-c3cccc(O)c3)nn2)c1 | 87.7% |
